# Sfp PPTase inh: inhibitors of Bacillus subtilis Sfp phosphopantetheinyl transferase. Biochemical Sfp PPTase activity, qHTS. Potency, µM, without a hit: largest response in the series, negative = inhibition, hits mostly inhibitors. Q9F4F7. AID 1490. 310,000 tested, 3.5% active;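 further: the enzyme is Sfp with the accession as filed and its product quenches rhodamine fluorescence; 0% = enzyme reaction without inhibitor and -100% = no enzyme wells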
#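 Compounds were incubated with enzyme (final 15 nM) for 15 min at room temperature before substrate addition started the reaction. Fluorescence at 525 nm excitation, 598 nm emission was recorded immediately and after 30 minutes.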
# G9a block: inhibitors of human histone lysine methyltransferase G9a | Q96KQ7 | G9a H3K9 monomethylation, AlphaScreen, 2 h | Potency, µM (titrated, usually from 102 µM), for the others: at the highest dose activity, negative = inhibition, actives largely listed as inhibitors | 350,000 tested, 8.8% active | AID 504332; further: on the % scale 0 is the no-effect control and ±100 the full control effect; nearly all actives have a fitted effect of over 75% in size
# Target sequence (Q96KQ7 913-1193 limits assumed): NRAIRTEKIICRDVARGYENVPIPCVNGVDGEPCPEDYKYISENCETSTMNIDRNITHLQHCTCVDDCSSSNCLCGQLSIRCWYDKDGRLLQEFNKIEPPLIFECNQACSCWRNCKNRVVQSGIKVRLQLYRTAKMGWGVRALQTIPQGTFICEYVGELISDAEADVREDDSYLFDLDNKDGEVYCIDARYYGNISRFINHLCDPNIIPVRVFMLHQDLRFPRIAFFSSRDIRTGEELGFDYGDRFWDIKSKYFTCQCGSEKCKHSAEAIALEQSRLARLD
#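 Quantitative HTS format: methyltransferase activity on a biotin-tagged H3K9 peptide is measured by AlphaScreen, using a rabbit anti-monomethyl-H3K9 antibody with streptavidin donor and anti-IgG acceptor beads. Final levels are 20 nM enzyme, 500 nM peptide, 20 uM SAM; 2 h RT.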
# ALOX12 inh: inhibitors of human 12S-lipoxygenase ALOX12; purified 12hLO, xylenol orange hydroperoxide absorbance; P18054; Potency, µM (titrated, usually from 108 µM), for inactives: at the highest dose activity change, negative = inhibition, actives largely listed as inhibitors; AID 1671190; 580,000 tested, 1.1% active; further: on the % scale 0 is the no-effect control and ±100 the full control effect
#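 Purified human 12hLO at 150 nM in 25 mM Hepes, 0.01% Triton X-100, pH 7.0, preincubated 15 min at room temperature with compound. Reaction started with 40 uM arachidonic acid, 30 min at room temperature. Hydroperoxide measured by Fe-xylenol orange, 573/405 nm absorbance ratio.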
# VDR inh: vitamin D3 receptor (human) inhibition | AID 504847 | Potency, µM, for the others: max response, negative = inhibition, most hits filed as inhibitors | 400,000 tested, 0.93% active | VDR-SRC2-3 peptide fluorescence polarization, 2 h | P11473; further: on the % scale 0 is the no-effect control and ±100 the full control effect
# Target sequence (P11473 whole entry, looked up): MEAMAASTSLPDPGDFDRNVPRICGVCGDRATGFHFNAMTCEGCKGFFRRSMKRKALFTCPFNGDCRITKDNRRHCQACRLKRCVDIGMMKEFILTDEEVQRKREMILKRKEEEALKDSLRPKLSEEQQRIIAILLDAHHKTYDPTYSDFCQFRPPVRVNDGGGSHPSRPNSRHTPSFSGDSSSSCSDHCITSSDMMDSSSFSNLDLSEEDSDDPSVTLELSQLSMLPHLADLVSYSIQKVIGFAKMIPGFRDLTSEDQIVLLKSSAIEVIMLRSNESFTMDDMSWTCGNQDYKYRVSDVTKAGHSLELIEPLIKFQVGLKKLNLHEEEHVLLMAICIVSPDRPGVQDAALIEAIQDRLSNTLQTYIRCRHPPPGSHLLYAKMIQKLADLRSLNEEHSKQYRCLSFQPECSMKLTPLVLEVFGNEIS
#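 Signal is fluorescence polarization, reporting how far test compounds block the interaction of VDR with the SRC2-3 coregulator peptide after a 2 h room-temperature incubation.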
# Glioma ERSR ind: ER stress response induction in glioma. AID 602332. 420,000 tested, 0.02% active. Potency, µM, inactives show at the top dose activation, hits mostly activators. U87-MG GRP78 promoter luciferase reporter, 16 h; further: series mostly up to about 76 µM; % of control where 0% means no effect; nearly all actives have a fitted effect of over 35% in size
#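 ERSR induction read as luciferase luminescence (Bright-Glo, 10 min at room temperature) in stably transfected human U87-MG glioma cells exposed to compounds for 16 h, using GRP78 as sensor.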
# * hit, by the source's call; ? = inconclusive; / = not tested or not shown; ! = not active in a repeat; [ ] = remark or other dose. Shown is part of a subset that was picked to be rich in hits. The call rests on the fitted dose curve; in most records, active means well fitted curve in the direction sought with a large enough effect; inconclusive means small, poorly fitted or top-dose-only effect, or another doubt; inactive means no such curve, though single readings can be large; an effect the other way counts as inactive or inconclusive. Potency means the concentration at half of the fitted maximal effect.
SMILES,Sfp PPTase inh,G9a block,ALOX12 inh,VDR inh,Glioma ERSR ind
Cc1ccc(C2C=C(c3ccccc3)Nc3ncnn32)cc1 (stereo not drawn),/,/,-22.8%,?,-3.4%
S=C(c1ccc(-c2ccc(Br)cc2)o1)N1CCOCC1,35.5µM*,14.1µM*,?,?,4.0%
CCOC(=O)N1CCc2c(sc(NCc3sccc3C)c2C(=O)Nc2ccccc2OCC)C1,/,8.91µM*,?,-17.4%,-2.1%
CC(=O)Nc1ccc(NC(=O)COC(=O)c2ccccn2)cc1,13.6%,44.7µM*,-10.9%,7.8%,-2.9%
Cc1nn(-c2cccc(Cl)c2)c2c1C(c1ccncc1)C(C#N)=C(N)O2 (stereo not drawn),-8.9%,?,?,?,-1.4%
Cc1ccsc1C(=O)N1CCC2(CC1)NC(=O)N(c1cccc(F)c1)N2,/,/,2.82µM*,/,/
N#Cc1ccc(CSc2nnnn2-c2ccccc2)cc1,/,/,-17.8%,/,/
CCC(CC)C(=O)Nc1nnc(C2CC(=O)N(c3ccc(Cl)cc3)C2)s1 (stereo not drawn),/,/,1.2%,/,/
COc1ccc(S(=O)(=O)N2CCN(CC(=O)Nc3ccc(F)c(F)c3)CC2)cc1,6.6%,44.7µM*,0.0%,2.4%,-2.6%
Cc1cccc(Cn2c(SCCN3CCOCC3)nc3c2c(=O)n(C)c(=O)n3C)c1,12.3%,44.7µM*,2.1%,-1.9%,-3.5%
Cc1ccc(-n2cc(CN3CCCCC3C(N)=O)c(-c3cccc(C)c3)n2)cc1 (stereo not drawn),/,/,-3.0%,/,/
CCOC(=O)C1=C(CSc2nc3c(cc2C#N)CCC3)OC(N)=C(C#N)C1c1ccccc1 (stereo not drawn),20µM*,-1.4%[59 µM],?,8.8%,-2.7%
CC1Cc2ccccc2N1C(=O)CN1CCN(S(=O)(=O)c2ccc3c(c2)OCCCO3)CC1 (stereo not drawn),/,/,-4.6%,/,-0.7%
COC(=O)c1cc(C(=O)OC)cc(N2C(=O)CC(Sc3nc(C)cc(C)n3)C2=O)c1 (stereo not drawn),-15.1%,?,-6.3%,3.8%,-4.6%
S=c1[nH]nc(Cn2cnc3ccccc32)n1-c1ccccc1Cl,89.1µM*,/,-10.8%,-8.6%,-1.6%
COC(=O)C1CCCN1S(=O)(=O)c1cc(Cl)ccc1Cl (stereo not drawn),/,/,29.5%,/,/
CCOc1cc(/C=C2/SC(=S)NC2=O)ccc1OC(=O)c1ccco1,39.8µM*,12.6µM*,?,-3.4%,3.6%
N[C@@H](CS(=O)O)C(=O)O,56.2µM*,21.2µM*!,?,17.0%,-5.3%
CCOC(=O)c1cnc2ccc(Br)cc2c1NCCN1CCOCC1,/,-31.7%[59 µM],-2.9%,?,-1.4%
CC(=O)Oc1ccc(/C=C2/SC(=S)N(Cc3ccccc3)C2=O)cc1,7.8%,?,-4.8%,-12.8%,-2.5%
CCS(=O)(=O)c1ncc(Cl)c(C(=O)Nc2ccccc2OC)n1,6.8%,/,-10.9%,?,?
O=C(c1ccc(-c2cccc(Cl)c2Cl)o1)N1CCOCC1,79.4µM*,39.8µM*,-21.7%,-8.6%,-2.2%
CC(/C=N/n1c(C2CCCCC2)n[nH]c1=S)=C\c1ccccc1,-10.1%,-12.0%[0.501 µM],?,-19.9%,1.2%
S=C(Nc1ccccn1)NC1CCCC1,44.7µM*,0.355µM*,44.7µM*,-27.6%,-2.9%
COC(=O)C1=C(C)NC(=O)NC1c1ccc(-c2ccccc2Cl)o1 (stereo not drawn),-20.2%,?,-10.6%,1.7%,-2.7%
SMILES,Sfp PPTase inh,G9a block,ALOX12 inh,VDR inh,Glioma ERSR ind
CCN(CC)S(=O)(=O)c1ccc(N=Nc2c(C)[nH]n(C(N)=S)c2=O)cc1,79.4µM*,?,-10.2%,-14.8%,0.6%
CN(C)C(=O)COc1ccc(NC(=O)c2nn(C)c(=O)c3ccccc23)cc1,/,/,19.8%,/,/
Cc1ccc([N+](=O)[O-])cc1NC(=O)c1ccc(CSc2ccccc2)cc1,31.6µM*,?,-14.2%,-2.0%,-2.5%
O=C(COc1ccc(Cl)cc1Cl)NCc1ccco1,9.4%,56.2µM*,?,6.7%,3.2%
CNS(=O)(=O)Cc1ccccc1CNC(=O)c1cc(Br)ccc1Cl,/,/,-11.6%,/,/
Cn1c(N)c(C(=O)COC(=O)c2cc(-c3ccccc3)nc3ccccc23)c(=O)n(Cc2ccccc2)c1=O,3.5%,?,/,0.5%,-4.0%
Cc1cc(C)nc(/N=C(\N)Nc2ccc3c(c2)OCCO3)n1,-5.8%,-8.2%,-6.0%,3.4%,-1.4%
COc1ccccc1NC(=O)c1c(NCc2sccc2C)sc2c1CCCCC2,/,10µM*,?,-14.6%,-1.0%
COc1cccc(Cn2c(=O)c(CCc3ccccc3)nc3cnc(N4CCNCC4)nc32)c1,79.4µM*,4.8%[0.501 µM],-3.5%,?,-5.2%
Cc1ccccc1NC(=O)C1c2cccc[n+]2CC(=O)N1c1c(C)cccc1C (stereo not drawn),50.1µM*,5.62µM*,?,-21.5%,-0.7%
CC(C)N(Cc1ccccc1)C(=O)COc1ncnc2c(Cl)cc(Cl)cc12,/,/,-19.9%,/,/
CCOC(=O)c1cc(-c2ccccc2)n(-c2cccc(C(=O)N(C)c3ccc(C)cc3)c2)c1C,/,15.8µM*,?,4.1%,-1.9%
CCNc1nc(NCC)n2c(SC(C(=O)Nc3cc(C)ccc3OC)c3ccccc3)nnc2n1 (stereo not drawn),50.1µM*,?,-10.2%,-8.9%,1.4%
CCN(CC(=O)Nc1ccc(NC(C)=O)cc1)C(=O)c1cccc(-n2cccc2)c1,/,50.1µM*,/,6.3%,-1.0%
O=C1N=c2ccccc2=C1c1sc(=S)n(-c2ccc(O)cc2)c1O,0.6%,?,6.8%,-3.9%,0.0%
Cc1nn(-c2ccccc2)c2c1C(c1cccs1)C(C#N)=C(N)O2 (stereo not drawn),-10.1%,35.5µM*,/,-26.7%,-3.6%
Cc1cc(C)c2c(-n3cccc3)nn(CCCC(=O)NCc3ccc(Cl)cc3)c2n1,/,/,-69.6%,/,/
O=C(NC(=S)Nc1ccc(Cc2ccncc2)cc1)c1ccccc1,-14.0%,?,?,-32.0%,0.3%
CCCN(C(=O)Cn1nc(C)c([N+](=O)[O-])c1C)c1c(N)n(Cc2ccccc2)c(=O)[nH]c1=O,/,44.7µM*,?,17.8%,-6.9%
CC(=O)c1cccc(-c2ccc3c(=O)[nH]c(Nc4ccccc4)cc3c2)c1,/,/,-23.1%,-10.2%,0.9%
CC(C)CN(C(=O)CSc1nnc(-c2cccs2)n1N)c1c(N)n(Cc2ccccc2)c(=O)[nH]c1=O,/,50.1µM*,-5.3%,-14.6%,-1.5%
COc1cc(/C=C2\SC(=S)N(CC(=O)O)C2=O)ccc1OS(=O)(=O)c1ccc(C)cc1,/,5.4%[0.501 µM],?,?,-1.6%
Cc1ccc(C(C2=C(O)CC(C)(C)CC2=O)C2C(=O)CC(C)(C)CC2=O)o1 (stereo not drawn),-18.3%,25.1µM*,?,50.1µM*,8.5%
COc1ccc2cc(C(=O)NCc3ccncc3)c(C)nc2c1,/,/,-19.4%,/,/
COc1ccc(CCN2C(=O)CSC2c2ccc(OC)c(OC)c2)cc1OC (stereo not drawn),17.3%,-2.6%[59 µM],-9.1%,0.4%,3.7%
SMILES,Sfp PPTase inh,G9a block,ALOX12 inh,VDR inh,Glioma ERSR ind
COc1ccccc1NC(=O)CSc1nnnn1-c1ccccc1F,39.8µM*,-7.0%[0.501 µM],?,-9.2%,-1.2%
CCCOc1ccc(Cl)cc1CNc1ccccc1,-1.5%,205.8%,-14.2%,-9.8%,-1.5%
N#C/C(=C\c1ccc(O)c(O)c1)C(=O)NCCCCc1ccccc1,79.4µM*,/,?,?,-2.8%
Nc1ccccc1Nc1cc(-c2cccc(Cl)c2)nn1-c1ccccc1,15.1%,28.2µM*,0.6%,-7.3%,0.9%
CCN1C(=O)C2(CC(=O)Nc3[nH]ncc32)c2ccccc21 (stereo not drawn),/,/,3.1%,/,/
Cc1cc(O)ccc1NC(=S)NC(=O)c1cncc(Br)c1,56.2µM*,?,-5.3%,-20.8%,-1.6%
CC(Oc1ccc(C(C)C)cc1)C(=O)Nc1ccc(-n2cnnn2)cc1 (stereo not drawn),/,/,-0.9%,/,/
Cn1cccc1/C=N/n1c(-c2ccc(Cl)cc2)n[nH]c1=S,2.7%,?,?,-16.7%,-5.1%
Cc1ccc(-c2c[n+](CC(=O)c3ccc(Br)cc3)c3n2CCCCC3)cc1,?,44.7µM*,1.1%,-9.3%,-6.9%
